In the supplement of paper PMC10338343:
± gives the standard deviation.

What was measured:
[1] = system: MILI (PIWIL2) piRISC loaded with L1MC piRNA (26 nt); assay: pre-steady-state target cleavage rate (min^-1); guide: L1MC piRNA 5'p-UAACUAAAUACUAUGCAAGCUGUAGG; higher = faster piRNA-guided slicing of the target
How it was run: (§1)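 A transcribed, DNA-blocked target RNA library (0.1 nM) and 1 nM active affinity-purified piRISC bearing one synthetic guide were incubated in HEPES–potassium acetate buffer at 33 °C for 0–8 or 0–960 min, either with or without 500 nM GTSF1 partner protein. Uncleaved targets were sequenced, normalised to depth and to weakly complementary targets, and pooled over three trials, with k3 capped at 0.0001 min^-1. The pre-steady-state cleavage rate was derived with a burst-and-steady-state fit.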

[2] = system: EfPiwi piRISC loaded with L1MC piRNA (26 nt); assay: pre-steady-state target cleavage rate (min^-1); auxiliary factor: 500 nM Ephydatia muelleri Gtsf1; guide: L1MC piRNA 5'p-UAACUAAAUACUAUGCAAGCUGUAGG; MIWI and MILI are mouse PIWI proteins and EfPiwi is from a freshwater sponge; tags in brackets are library labels; higher = faster piRNA-guided slicing of the target
How it was run: as §1

[3] = auxiliary factor: 500 nM mouse GTSF1
[4] = auxiliary factor: none (no GTSF1)

Sequence | pre-steady-state target cleavage rate [1, 3] | pre-steady-state target cleavage rate [1, 4] | pre-steady-state target cleavage rate [2]
UCCUGCUACAGCUUGCAUAGUAUUUAGUUA [g2:g25:cont:t1A] | 0.282 ± 0.019 | 0.0105 ± 0.003 | 0.0357 ± 0.011
UCCUGGAACAGCUUCGAUAGUAUUUAGUUA | 0.262 ± 0.015 | 0.00483 ± 0.0022 | 0.00251 ± 0.0023
UCCUGCUAACAGCUUGCAUAGUAUUUAGUUA | 0.307 ± 0.033 | 0.00599 ± 0.0032 | 0.0114 ± 0.0038
UCCUGGAUGUCCUUGCCUAGUAUUUAGUUA | 0.0522 ± 0.0084 | 0.00452 ± 0.002 | 0.00345 ± 0.002
UCCUGCUACAGGUUGCAUAGUAUUUAGUUA | 0.246 ± 0.011 | 0.013 ± 0.0028 | 0.0242 ± 0.0053
UCCUGCUACAGCUUGCAUAAUAUUUAGUUA | 0.363 ± 0.034 | 0.00537 ± 0.0019 | 0.00444 ± 0.0021
UCCUGGAACAGCAUUGCAUAGUAUUUAGUUA | 0.233 ± 0.024 | 0.00862 ± 0.0022 | 0.015 ± 0.0044
UCCUGGUUCUGCUUGCAUAGUAUUUAGUUA | 0.186 ± 0.024 | 0.00814 ± 0.0033 | 0.0355 ± 0.011
UCCUGCUACAGCUUGCAUUGUAUUUAGUUA | 0.248 ± 0.022 | 0.0081 ± 0.0028 | 0.00662 ± 0.0024
UCCUGGAACAGCUUGCAAGUAUUUAGUUA | 0.141 ± 0.013 | 0.00614 ± 0.0021 | 0.00284 ± 0.0019
UCCUGGAACAGCUUGCAUAGUCUUUAGUUA | 0.197 ± 0.016 | 0.00483 ± 0.0022 | 0.00979 ± 0.0029
UCCUGCUACACCUUGCAAAGUAUUUAGUUA | 0.106 ± 0.0086 | 0.00675 ± 0.0025 | 0.00571 ± 0.0021
UCCUCCUACAGCUUGCAUAGUAUAUUAGUUA | 0.282 ± 0.019 | 0.00588 ± 0.0024 | 0.0567 ± 0.019
UCCUGCUAGUCCUUGCAUAGUAUUUAGUUA | 0.0977 ± 0.016 | 0.00689 ± 0.0019 | 0.00428 ± 0.0023
UCCUCCUACAGCUUGCAUGUAUUUAGUUA | 0.0804 ± 0.012 | 0.00283 ± 0.0027 | 0.00924 ± 0.0046
UCCUCCUACAGCUUGCAUAGUAUAUUGUUA | 0.128 ± 0.019 | 0.00269 ± 0.0025 | 0.00489 ± 0.003
UCCUGGAUGAGGUUGCAUAGUAUUUAGUUA | 0.129 ± 0.015 | 0.0136 ± 0.0032 | 0.00786 ± 0.0024
UCCUGGAACAGCUUGCACAGUAUUUAGUUA | 0.169 ± 0.014 | 0.0128 ± 0.003 | 0.0589 ± 0.015
UCCUCUUACAGCUUGCAUAGUAUUUAGUUA | 0.35 ± 0.015 | 0.00963 ± 0.0032 | 0.243 ± 0.061
UCCUGGUACAGCUUGUAUAGUAUUUAGUUA | 0.242 ± 0.017 | 0.0121 ± 0.0031 | 0.0177 ± 0.0048
UCCUGCUUCAGCAUGCAUAGUAUUUAGUUA | 0.291 ± 0.015 | 0.0121 ± 0.0034 | 0.0186 ± 0.0047
UCCUGGAUGUCCUUGCAUAGUAUCUAGUUA | 0.12 ± 0.024 | 0.00287 ± 0.0025 | 0.00775 ± 0.0043
UCCUCCUACAGGUUGCAUAGUAUAUAGUUA | 0.219 ± 0.022 | 0.00587 ± 0.0019 | 0.0129 ± 0.0046
UCCUGGUUCAGCUUGCAUAGUAUUUUGUUA | 0.16 ± 0.03 | 0.00444 ± 0.0036 | 0.00528 ± 0.0032
UCCUGGAUGUGCUUGCAUAGUAGUUUAGUUA | 0.0704 ± 0.017 | 0.00921 ± 0.0027 | 0.0051 ± 0.0034
UCCUGGAUGUCCUUGCAUAGUAUUUAGUAA | 0.117 ± 0.019 | 0.00376 ± 0.0019 | 0.00321 ± 0.0025

Sequence | pre-steady-state target cleavage rate [1, 3] | pre-steady-state target cleavage rate [1, 4] | pre-steady-state target cleavage rate [2]
UCCUGGAAGUGCUUGCAUAGUAUUUAGUUA | 0.127 ± 0.013 | 0.00836 ± 0.0022 | 0.00537 ± 0.0019
UCCUGCUACAGCUUGGUAAGUAUUUAGUUA | 0.131 ± 0.019 | 0.00591 ± 0.0018 | 0.00341 ± 0.0025
UCCUGGAUGUCGUCUGCAUAGUAUUUAGUUA | 0.106 ± 0.015 | 0.00397 ± 0.0027 | 0.00907 ± 0.0032
UCCUCCUACAGCUUGCAUAGAUAUUUAGUUA | 0.0178 ± 0.0058 | 0.00345 ± 0.0022 | 0.00501 ± 0.0032
UCCUGGAUUAGCUUGCAUAGUAUUUAGUUA | 0.232 ± 0.016 | 0.00961 ± 0.0024 | 0.0447 ± 0.011
UCCUGGAAGAGCUUGGAUAGUAUUUAGUUA | 0.178 ± 0.0086 | 0.00531 ± 0.0023 | 0.00392 ± 0.0027
UCCUGGUAGCAGCUUGCAUAGUAUUUAGUUA | 0.286 ± 0.019 | 0.0162 ± 0.0048 | 0.0746 ± 0.02
UCCUGGUUCACCUUGCAUAGUAUUUAGUUA | 0.128 ± 0.022 | 0.00513 ± 0.0027 | 0.0052 ± 0.0033
UCCUGGAUCAGCUUGCAUAGUAUUAAGUUA | 0.262 ± 0.026 | 0.00729 ± 0.0019 | 0.0323 ± 0.0094
UCCUGGAAGAGGUUGCAUAGUAUUUAGUUA | 0.233 ± 0.012 | 0.0116 ± 0.0031 | 0.00538 ± 0.0032
UCCUCCAACAGCUAGCAUAGUAUUUAGUUA | 0.25 ± 0.017 | 0.00537 ± 0.0023 | 0.00798 ± 0.0027
UCCUGGAACAGGCUUGCAUAGUAUUUAGUUA | 0.219 ± 0.019 | 0.0094 ± 0.0029 | 0.0145 ± 0.0037
UCCUGGAUGAGCUUUGCAUAGUAUUUAGUUA | 0.181 ± 0.013 | 0.0103 ± 0.0021 | 0.0107 ± 0.0037
UCCUGGAUGAGCAAGCAUAGUAUUUAGUUA | 0.12 ± 0.014 | 0.00601 ± 0.0021 | 0.0118 ± 0.0048
UCCUGGAACAGCUUGCUUAGUAAUUAGUUA | 0.213 ± 0.019 | 0.00562 ± 0.0024 | 0.00639 ± 0.0027
UCCUGGAUCAGCUUCCAAAGUAUUUAGUUA | 0.0704 ± 0.0082 | 0.00341 ± 0.0024 | 0.00404 ± 0.0027
UCCUGGAUGUGCUUGCAUCGUAUUUAGUUA | 0.0778 ± 0.017 | 0.0103 ± 0.0028 | 0.00598 ± 0.0028
UCCUGGAUGUCGUUGCAUAGUACUUAGUUA | 0.0399 ± 0.011 | 0.00463 ± 0.0029 | 0.00365 ± 0.0035
UCCUGGAACAGGUUGCAUACUAUUUAGUUA | 0.0491 ± 0.0087 | 0.00363 ± 0.002 | 0.00367 ± 0.0017
UCCUGGAUGUCGAAGCAUAGUAUUUAGUUA [g2:g16:cont:t1A] | 0.0359 ± 0.0067 | 0.00487 ± 0.0016 | 0.00352 ± 0.002
UCCUGGAUGAGCUAGCAUAGUAUUUAGUUA | 0.2 ± 0.018 | 0.00679 ± 0.0019 | 0.00597 ± 0.002
UCCUGGAUGUCCUUGCACAGUAUUUAGUUA | 0.145 ± 0.028 | 0.00389 ± 0.0023 | 0.00454 ± 0.0024
UCCUCCUACUCCUUGCAUAGUAUUUAGUUA | 0.261 ± 0.021 | 0.0087 ± 0.0018 | 0.165 ± 0.046
UCCUGCUACAGCUUGAUAGUAUUUAGUUA | 0.133 ± 0.017 | 0.00396 ± 0.0021 | 0.00658 ± 0.0031
UCCUCCUACACGAUGCAUAGUAUUUAGUAA | 0.194 ± 0.026 | 0.00362 ± 0.0022 | 0.00453 ± 0.0027
UCCUGGUACAGGAAGCAUAGUAUUUAGUUA | 0.223 ± 0.025 | 0.00538 ± 0.0026 | 0.00248 ± 0.0023
